Source: PubChem
An excerpt weighted towards active compounds, which were near 7.9% of everything screened.
KB-V1 cytotox – qHTS assay for MDR1-selective chemotherapeutics: Primary screen using the drug-selected MDR subline cells KB-V1; AID 1347076, 2019; KB-V1 MDR cells viability, CellTiter-Glo, 72 h; Potency, µM (top dose mostly 46.1 µM), actives largely listed as cytotoxic; 400,000 compounds, 3.4% hits; further: on the % scale 0 is the no-effect control and ±100 the full control effect; nearly all actives have a fitted effect of over 60% in size
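Drug-selected KB-V1 cells, grown in DMEM lacking phenol red with 10% FBS, receive compound titrations; after three days at 37 degrees C, surviving cell ATP is quantified by CellTiter-Glo luminescence and responses normalized and curve-fitted.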
HT1080 IDH1KD tx – qHTS for induction of synthetic lethality in tumor cells producing 2HG: qHTS for the HT-1080-IDH1KD cell line | HT-1080 IDH1 knockdown viability, ATP luminescence, 48 h | Potency, µM (titrated, usually from 46.1 µM), without a hit: at the highest dose activity, negative = toxicity, actives largely listed as cytotoxic | 360,000 compounds, 2% hits;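 further: 0% = DMSO wells and -100% = cell-free medium wells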
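Knockdown cells (IDH1KD HT-1080) received compounds 2 h after plating at 750 cells/well and were kept 48 h at 37 °C in 5% FBS RPMI. A CellTiter-Glo luminescence read gave % activity for curve fitting.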
HT1080NT lethal – qHTS for induction of synthetic lethality in tumor cells producing 2HG: qHTS for the HT-1080-NT fibrosarcoma cell line. HT-1080-NT fibrosarcoma viability, CellTiter-Glo ATP luminescence, 48 h. Potency, µM (highest dose often 46.1 µM), inactives show at the top dose activity, negative = less viability, most hits filed as cytotoxic. 360,000 compounds, 1.6% hits;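 further: NT is the 2HG producing partner of a matched IDH1 knockdown line; 0% = DMSO-treated cells and -100% = media-only wells without cells; nearly all actives have a fitted effect of over 55% in size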
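HT-1080-NT fibrosarcoma cells (2HG-overproducing), 750 cells/well in RPMI with 5% FBS, dosed after 2 h and incubated 48 h at 37C. CellTiter-Glo luminescence normalized to DMSO and no-cell wells; concentration-response curves fitted and classed.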
KB-3-1 tox – qHTS assay for MDR1-selective chemotherapeutics: Primary screen using the parental adenocarcinoma cell KB-3-1 | KB-3-1 viability, CellTiter-Glo ATP luminescence, 72 h | Potency, µM (titrated, usually from 46.1 µM), most hits filed as cytotoxic | 400,000 compounds, 1.4% hits | AID 1347075, 2019; further: on the % scale 0 is the no-effect control and ±100 the full control effect; nearly all actives have a fitted effect of over 60% in size
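Cells are dispensed, compounds pinned in, plates held at 37 °C for 72 h, then CellTiter-Glo is added and luminescence read after 10 minutes. Cell line: parental KB-3-1 in phenol-red-free DMEM, 10% FBS.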
MCF10A rerep – A quantitative high throughput screen for small molecules that induce DNA re-replication in MCF 10a normal breast cells. MCF 10A DNA re-replication, Hoechst nuclear intensity, 48 h. Potency, µM (highest dose often 46.1 µM), for the others: at the highest dose activity, positive = re-replication, actives largely listed as activators. AID 624296, 2012. 350,000 compounds, 2.9% hits; further: % of control where 0% means no effect; nearly all actives have a fitted effect of over 50% in size
SW480 rereplic – A quantitative high throughput screen for small molecules that induce DNA re-replication in SW480 colon adenocarcinoma cells. SW480 DNA re-replication, Hoechst DNA content imaging, 48 h. Potency, µM (series often up to 46.1 µM), for the others: top-dose re-replication activation, usual class: activators. 340,000 compounds, 1.8% hits. AID 624297, 2012; further: % of control where 0% means no effect; nearly all actives have a fitted effect of over 55% in size
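Image-based DNA-content assay: after two days of treatment, nuclei were labelled with the DNA dye Hoechst and imaged, and hits were compounds raising the count of nuclei showing high fluorescence intensity.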
* hit, by the source's call; i = inactive; ? = inconclusive; / = not tested or not shown; [ ] = remark or other dose. The call rests on the fitted dose curve; in most records, active means well fitted curve in the direction sought with a large enough effect; inconclusive means small, poorly fitted or top-dose-only effect, or another doubt; inactive means no such curve, though single readings can be large; an effect the other way counts as inactive or inconclusive. Potency means the concentration at half of the fitted maximal effect.

SMILES	KB-V1 cytotox	HT1080 IDH1KD tx	HT1080NT lethal	KB-3-1 tox	MCF10A rerep	SW480 rereplic
c1ccc(-c2nn3c(Cn4nnc5ccccc54)nnc3s2)nc1	18µM*	21%	-5%	i	15%	-14%
O=C(Nc1nc2ccccc2[nH]1)c1ccccc1F	7.3µM*	5.8µM*	4.6µM*	?	?	?
O=C1c2cccc3c([N+](=O)[O-])ccc(c23)C(=O)N1c1ccc(Cl)cn1	i	1.6µM*	4.5µM*	i	?	4.1µM*
CCN(Cc1ccccc1)C(=O)Cn1c(C(C)O)nc2ccccc21 (stereo not given)	i	2%	1%	i	0.73µM*	-32%
CC(=O)COc1ccc2cc(-c3ccccc3)c(=O)oc2c1	i	5%	14%	i	2%	27%
Clc1ccc2c(c1)-c1c(cnc3cc(-c4ccccc4)nn13)CO2	?	/	/	i	/	/
Cc1ccc2cc3c(N)nn(C(=O)c4cccc(F)c4)c3nc2c1	i	/	/	i	/	/
CNC(=O)c1ccc2nc(-c3cccc(C)c3)c(-c3cccc(C)c3)nc2c1	i	/	/	i	/	/
CC(=O)NCCc1csc(-c2ccccc2)n1	i	0%	10%	i	6.5µM*	?
c1ccc(N2CCN(Cc3ccnc4ccccc34)CC2)cc1	i	?	-4%	16µM*	5%	5%
COc1ccc(CCNC(=O)c2cc3c(-c4ccc(OC)c(OC)c4)nn(C)c3s2)cc1OC	?	/	/	i	/	/
Cc1ccc(-n2ncc3c(NCCc4ccccc4)ncnc32)cc1Cl	i	/	/	i	/	/
c1ccc(Nc2nc(N3CCCCC3)nc(N3CCCCC3)n2)cc1	i	?	?	i	-11%	-3%
C=CCc1cccc2cc(C(=O)NCCc3c(C)[nH]c4c(C)cccc34)c(=O)oc12	i	/	/	i	/	/
CCc1c(C(=O)NCCc2cccc(C)c2)[nH]c(C)c1C(C)=O	12µM*	?	-28%	?	?	18%
COc1ccc(CN(C)C(=O)C(Cc2ccccc2)NC(=O)c2ccccc2)cc1F (stereo not given)	?	-25%	-14%	?	?	?
CN(CC(=O)Nc1ccc(N2CCOCC2)cc1)C(=O)CCc1cc(C(C)(C)C)c(O)c(C(C)(C)C)c1	3.7µM*	-19%	-17%	i	19%	2%
Cc1c(C(=O)Nc2ccncc2)sc2nc(-c3ccccc3)cn12	i	-6%	2%	i	?	0%
Cc1cc(Br)cc(Br)c1OCC(=O)NNC(=O)CCC(=O)NCc1ccccc1	i	9%	8%	i	1%	-5%
Cc1ccc(C)c(S(=O)(=O)c2nnn3c2nc(NC(C)C)c2sccc23)c1	?	/	/	i	/	/
Cc1cc2c(cc(C(=O)NCCCN3CCOCC3)n2Cc2ccc(Cl)cc2)o1	i	-25%	?	i	23µM*	18µM*
N/C(=N\S(=O)(=O)c1cc(C(F)(F)F)cc(C(F)(F)F)c1)c1ccc(Cl)cc1	?	?	?	i	13µM*	10µM*
COc1cccc(/C=N/Nc2nc(Nc3ccc([N+](=O)[O-])cc3)nc(N3CCCC3)n2)c1O	?	3.3µM*	9.2µM*	16µM*	6%	5.8µM*
CCn1c(=O)c(C(C)=O)nc2ccccc21	i	4%	10%	i	-14%	-5%
Cc1csc2c(N3CCN(C(=O)c4ccc(C(C)(C)C)cc4)CC3)ncnc12	?	?	18µM*	i	?	-9%
SMILES	KB-V1 cytotox	HT1080 IDH1KD tx	HT1080NT lethal	KB-3-1 tox	MCF10A rerep	SW480 rereplic
CCc1ccc(/C=N\NC(=O)c2ccc(Br)o2)s1	18µM*	-16%	-1%	i	1%	14%
O=C(CN1C(=O)CSc2ccc(S(=O)(=O)N3CCCCC3)cc21)NCc1ccc(F)cc1Cl	i	/	/	i	/	/
CCCCCc1c(-c2ccccc2OC)ncn1CCc1ccccc1OC	12µM*	16µM*	16µM*	23µM*	/	/
CCN(CC)S(=O)(=O)c1cccc(NC(=O)c2cncc(Br)c2)c1	i	-6%	0%	i	-1%	18%
CC(C)(C)C(=O)Oc1ccc(S(=O)(=O)Nc2ccccc2C(=O)NCC(=O)O)cc1	/	/	/	/	-2%	-3%
O=C(c1ccc2c(c1)OCCO2)C1CCN(S(=O)(=O)c2ccccc2F)CC1	23µM*	?	-9%	i	1%	0%
CC1=NN(c2ccc([N+](=O)[O-])cc2)C(=O)/C1=C\N(C)C	10µM*	8.2µM*	8.2µM*	?	-1%	-8%
Cc1ccc2nc3c(cc(C(=O)NC4CCCC4)c(=N)n3C(C)C)c(=O)n2c1	i	/	/	i	/	/
O=c1c2ccccc2nc(/C=C/c2cccc([N+](=O)[O-])c2)n1CCO	?	-10%	-17%	i	-31%	-3%
CCOc1ccc(C(=O)NCC(=O)Nc2ccc3c(c2)OCO3)cc1OCC	i	-7%	-12%	i	8%	-78%
Cc1cc(C)cc(NC(=O)C2CCC(CNC(=O)[C@@H]3Cc4ccccc4CN3)CC2)c1 (stereo not given in full)	i	-4%	2%	i	?	18µM*
CCOc1cc(C)c(S(=O)(=O)NC2CCCCC2)cc1C	?	-6%[9.24 µM]	-15%	?	-2%	-1%
CC(C)(C)c1cc(C(=O)Nc2ccccc2)ccn1	21µM*	0%	0%	i	4%	-6%
O=c1c2ccccc2nc(/C=C/c2ccccc2)n1CCc1ccccc1	i	27%	23%	i	-3%	0%
CC(=O)Nc1ccc(NC(=O)C2Cc3c(-c4cccc(C(C)=O)c4)ccnc3O2)cc1 (stereo not given)	i	-1%	-1%	i	/	/
O=C1CC(/C=C/c2ccccn2)=Nc2ccccc2N1	?	2%	-1%	18µM*	-1%	?
O=C(COC(=O)c1ccc(NS(=O)(=O)c2cccs2)cc1O)NCc1ccccc1	13µM*	3.7µM*	2.6µM*	5.8µM*	2.3µM*	7.3µM*
CN(C)c1cccc(C(=O)Nc2cccc(F)c2)c1	i	3%	8%	i	-4%	-2%
